Bioassay records from PubChem BioAssay.
MCF10A rereplic: inducers of DNA re-replication in MCF 10A breast cells. 350,000 tested, 2.9% active. AID 624296. Potency, µM (titrated, usually from 46.1 µM), for inactives: top-dose activity, positive = re-replication, usual class: activators. MCF 10A DNA re-replication, Hoechst nuclear intensity, 48 h; further: potency means the concentration at half of the fitted maximal effect; % of control where 0% means no effect; nearly all actives have a fitted effect of over 50% in size
KB-V1 cytotox: KB-V1 MDR subline cytotoxicity; KB-V1 MDR cells viability, CellTiter-Glo, 72 h; Potency, µM (titrated, usually from 46.1 µM), usual class: cytotoxic; 400,000 tested, 3.4% active; AID 1347076; further: potency means the concentration at half of the fitted maximal effect; on the % scale 0 is the no-effect control and ±100 the full control effect; nearly all actives have a fitted effect of over 60% in size
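Drug-selected KB-V1 cells, grown in DMEM lacking phenol red with 10% FBS, receive compound titrations; after three days at 37 degrees C, surviving cell ATP is quantified by CellTiter-Glo luminescence and responses normalized and curve-fitted.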
SW480 rerep: induces DNA re-replication in SW480 colon adenocarcinoma cells; Potency, µM (highest dose often 46.1 µM), without a hit: at the top dose re-replication activation, hits mostly activators; AID 624297; 340,000 tested, 1.8% active; SW480 DNA re-replication, Hoechst DNA content imaging, 48 h; further: potency means the concentration at half of the fitted maximal effect; % of control where 0% means no effect; nearly all actives have a fitted effect of over 55% in size
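250 cells/well; 23 nL cpd via pin tool; 48 hr, 37 C, 5% CO2; Hoechst 40 min; imager read of total nuclear intensity, ex 405/em 500-530 nm.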
KB-3-1 tox: KB-3-1 parental cell cytotoxicity | 400,000 tested, 1.4% active | Potency, µM (highest dose often 46.1 µM), usual class: cytotoxic | KB-3-1 viability, CellTiter-Glo ATP luminescence, 72 h; further: potency means the concentration at half of the fitted maximal effect; on the % scale 0 is the no-effect control and ±100 the full control effect; nearly all actives have a fitted effect of over 60% in size
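Screening of KB-3-1 cells (DMEM, 10% FBS, phenol-red free) ran from lowest to highest compound concentration; after 72 h at 37 °C viability was read luminescently and curves fitted.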
KCNH2 3.1 inh: KCNH2 3.1 (human) potassium channel inhibition. 340,000 tested, 0.95% active. U2OS KCNH2 3.1, thallium flux FluxOr; hits give low values. activity change, % (tested at about 1.8 µM);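 active means maximum activity change below -70%; inconclusive means maximum activity change from -70% to -50%; inactive means maximum activity change above -50%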;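 further: thallium influx rate constant from kinetic fluorescence after stimulation buffer; on the % scale 0 is the no-effect control and ±100 the full control effect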
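Thallium flux read-out: FluxOr dye with Red40 quencher in HBSS/HEPES, 45 min at RT. Rate constants from kinetic reads were normalized to positive and negative DMSO controls. Cells: U2OS virally expressing the 3.1 isoform.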
KCNH2 WT inh: KCNH2 (human, wildtype) channel inhibition. AID 720551. activity change, % at 1.84 µM. 340,000 tested, 0.37% active. U2OS, BacMam KCNH2, thallium flux FluxOr; hits give low values. Q12809;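 active means maximum activity change below -70%; inconclusive means maximum activity change between -70% and -50%; inactive means maximum activity change above -50%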; further: on the % scale 0 is the no-effect control and ±100 the full control effect
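U2OS cells transduced with wild-type KCNH2 virus are loaded with FluxOr dye for 45 min, and thallium flux is measured in kinetic reads before and after stimulation buffer. Rate constants are normalized to DMSO controls.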
* hit, by the source's call; i = inactive; ? = inconclusive; / = not tested or not shown; ! = not confirmed by another sample; [ ] = remark or other dose. Shown are actives, neighbours in structure and some others; about 7.6% of the full set was active somewhere. Unless noted, the call rests on the fitted dose curve; in most records, active means well fitted curve in the direction sought with a large enough effect; inconclusive means small, poorly fitted or top-dose-only effect, or another doubt; inactive means no such curve, though single readings can be large; an effect the other way counts as inactive or inconclusive.

SMILES	MCF10A rereplic	KB-V1 cytotox	SW480 rerep	KB-3-1 tox	KCNH2 3.1 inh	KCNH2 WT inh
COc1ccc2cc3cc(C(=O)NCCc4ccccc4)sc3nc2c1Cl	/	i	/	i	/	/
COc1ccc(-c2nnc(SCc3cc(=O)c4cc(C)cc(C)c4[nH]3)n2C)cc1	/	?	/	8.2µM*	/	/
CCOC(=O)c1[nH]c(C)c(C(=O)OCc2ccccc2F)c1C	8.2µM*	2.31µM*	7.31µM*	4.61µM*	-12.6	-4.4
O=C(c1ccc(F)cc1F)N1CCN(S(=O)(=O)c2ccc3c(c2)OCCO3)CC1	4.8%	16.4µM*	4.0%	?	-5.1	3.1
CC1(C)C(=O)Nc2ccccc2N1C(=O)Cn1ncc(Cl)c(Cl)c1=O	?	i	9.2µM*	?	-18.5	-9.6
O=C(NCCc1nc2ccccc2n1CCOc1ccccc1)C1CCCCC1	/	i	/	i	/	/
CCN(CC)C(=O)Cn1cnc2sc(C(=O)N3CCN(c4ccc(F)cc4)CC3)c(C)c2c1=O	-33.6%	i	-18.2%	i	1.5	20.0
CC(C)c1ccccc1NC(=S)NCCCn1ccnc1	0.731µM*	i	-51.8%	i	11.9	-1.4
Cc1cc(C)c(NC(=O)CNC(=O)COC(=O)CNC(=O)c2ccc(Cl)cc2Cl)c(C)c1	-1.0%	?	0.1%	i	-3.3	5.7
Cc1cccc(N2CCN(C(=O)c3ccc4ccccc4c3)CC2C)c1 (stereo unspecified)	?	?	10.9%	?	-5.9	-5.0
CCCCC(=O)NNC(=O)c1c(O)c2ccccc2[nH]c1=O	?	9.2µM*	-4.6%	i	7.2	6.5
CC1=CC(C)(C)N(S(=O)(=O)c2ccc(C)cc2)c2ccc(C)cc21	-1.5%	?	7.1%	6.51µM*	-4.4	16.0
CSc1ccccc1NC(=O)c1cc(-c2cccnc2)nc2ccc(Br)cc12	16.4µM*	?	2.6%	?	-18.8	-48.2
CCc1ccc(-c2nc(CN3CCC(C(=O)NCc4ccc(F)cc4)CC3)c(C)o2)cc1	29.4%	?	?	?	-107.1*	?
CCN(c1ccccc1)S(=O)(=O)c1c(C)noc1C	-2.7%	i	8.3%	i	5.1	8.8
C=CCn1c(CCNC(=O)c2cccs2)nnc1SCC(=O)c1ccc(Cl)cc1	25.9µM*	i	?	i	-97.6*	25.7
c1ccc(N2CCN(Cc3cnc(N4CCOCC4)s3)CC2)cc1	?	13µM*	2.8%	i	-4.6	-6.2
O=CNC1c2ccccc2CCc2ccccc21	-4.9%	?	-1.9%	i	0.0	-1.0
COc1ccc(NC(=O)C(=O)NCCCO)cc1Cl	-4.1%	i	1.7%	i	-5.9	-13.9
CCN(CC)c1ccc(NC(=O)CCS(=O)(=O)c2ccc(Br)cc2)c(C)c1	?	i	-7.6%	i	-4.9	0.3
O=C(c1cccc(F)c1)N1CCCN(C(=O)c2cccc(F)c2)CC1	-5.6%	i	0.1%	i	-1.6	7.3
C=CCn1c(CNC(=O)c2cccs2)nnc1SCC(=O)c1ccc(Br)cc1	1.6%	14.6µM*	-7.2%	i	1.6	26.8
O=C1CCC[C@@H]2[C@H](Cc3ccccc3)[C@@H](O)C[C@@H]3CCN1[C@@H]32	-45.2%	14.6µM*!	8.8%	?	-23.4	3.7
O=C(Nc1ccn(CCCN2CCN(Cc3cccc4ccccc34)CC2)c(=O)n1)OCc1ccccc1	/	18.4µM*	/	?	?	-1.4
COc1ccccc1NS(=O)(=O)c1cccc(C(=O)N2CCCCCCC2)c1	-0.4%	16.4µM*	-3.8%	i	27.1	17.1
S=C(NCCN1CCOCC1)N/N=C/c1c2ccccc2cc2ccccc12	24.3%	?	-2.1%[9.22 µM]	?	2.6	-2.5
